Inconclusive results are not listed. Values without a mark were called inactive. Activity calls are given as the source filed them. Calls come from the whole dose curve.
Assay: Cell Viability - SK-N-SH (AID 435);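 note: compound exposure lasted 40 h at 37 °C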
Conditions: SK-N-SH neuroblastoma cell viability qHTS
Description: NIH Chemical Genomics Center [NCGC]
NIH Molecular Libraries Screening Centers Network [MLSCN]
National Institutes of Environmental Health Sciences [NIEHS]
National Toxicology Program [NTP]
We have developed a 1536-well cell-based assay for quantitative high throughput screening (qHTS) against a number of cell lines to determine in vitro cytotoxicity of small molecules. This particular assay uses the SK-N-SH cell line which is derived from human neuroblastoma.
NCGC Assay Protocol Summary:
The CellTiter-Glo luminescent cell viability assay (Promega) is a homogeneous method to measure the number of viable cells in culture. The end point readout of this assay is based on quantitation of intracellular ATP, an indicator of metabolic activity, using the luciferase reaction. Luciferase catalyzes the oxidation of beetle Luciferin to oxyluciferin and light in the presence of ATP. The luminescent signal is proportional to amount of ATP present.
Using the CellTiter-Glo luminescent cell viability assay, the amount of cellular ATP was measured in the SK-N-SH cell line with complete culture medium following compound treatment for 40 hours. The assay was performed in opaque white Kalypsys 1536-well plates. In the screen, tamoxifen and doxorubicin were used as positive controls. Library compounds were measured for their ability to cause acute toxicity in the cell line, as reflected by a decrease in intracellular ATP levels, in a concentration-dependent manner. Data were normalized to the controls for basal activity (DMSO only) and 100% inhibition (100 uM tamoxifen). AC50 values were determined from concentration-response data modeled with the standard Hill equation.
qHTS protocol fo CellTiter Glo SK-N-SH cellular assay
[Step] [Parameter] [Value] [Description]
1. Reagent; 5 uL; 1500 SK-N-SH cells/well
2. Time; 5 hr; 37 °C incubation
4. Controls; 23 nL; Tamoxifen 0.34 uM to 100 uM & Doxorubicin 0.02 nM to 100 uM
5. Time; 40 hr; 37 °C incubation
6. Reagent; 5 uL; CellTiter Glo reagent
7. Time; 20 min; Room Temperature
8. Detection; Luminescence; Viewlux plate reader
Keywords: cell viability, cytotoxicity, SK-N-SH cell line, luminescence, NTPHTS, NTPHTS_NCGC, NIEHS, EPA, DSSTox, MLSMR, MLSCN, NIH Roadmap, qHTS, NCGC
Potency is the fitted concentration of half-maximal effect.

Row | Compound | Potency
1 | CN=C(NC#N)NCCSCc1nc[nH]c1C | > 92 µM
2 | NC(=Nc1ccccc1)Nc1ccccc1 | > 92 µM
3 | CCCCNC(=O)NS(=O)(=O)c1ccc(C)cc1 | > 92 µM
4 | Nc1nc(N)c2nc(-c3ccccc3)c(N)nc2n1 | 66.1 µM (active)
5 | CCCCOCCOCCOCc1cc2c(cc1CCC)OCO2 | > 92 µM
6 | NC(=O)N1c2ccccc2C=Cc2ccccc21 | > 92 µM
7 | COc1cc(Cc2cnc(N)nc2N)cc(OC)c1OC | > 92 µM
8 | COc1ccc(CN(CCN(C)C)c2ccccn2)cc1 | > 92 µM
9 | O=c1[nH]c(=O)n([C@H]2C[C@H](O)[C@@H](CO)O2)cc1Br | > 92 µM
10 | Nc1ncn([C@@H]2O[C@H](CO)[C@@H](O)[C@H]2O)c(=O)n1 | 16.6 µM (active)
11 | COC(=O)[C@H]1[C@H]2C[C@@H]3c4[nH]c5cc(OC)ccc5c4CCN3C[C@H]2C[C@@H](OC(=O)c2cc(OC)c(OC)c(OC)c2)[C@@H]1OC | 46.3 µM (active)

Source: PubChem BioAssay (NCATS)
